Among the data in PubChem BioAssay (NCI) are growth values, retold here.

The panel holds about 83,000 compounds, 20% with a hit somewhere; the sample as a whole holds those more often.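 Cell lines were cultured in 96-well plates, exposed to a single compound concentration, and assessed for percent growth 48 hours later.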 Unmarked numbers belong to inactive results. Activity calls are given as the source filed them. Rule for the calls: active = growth percent below 10; inactive = the rest.

Test systems include DU-145 prostate; K-562 leukemia; MALME-3M melanoma; MDA-MB-231 breast; RXF 393 renal; SF-268 CNS; SF-295 CNS; SF-539 CNS; UACC-257 melanoma; M14 melanoma; HCT-15 colon; HT29 colon; SNB-75 CNS; SNB-19 CNS; U251 CNS; PC-3 prostate; SK-MEL-5 melanoma; UACC-62 melanoma; LOX IMVI melanoma; SK-MEL-28 melanoma.
Holding throughout (assay): NCI-60 one-dose screen, 48 h (100 = growth as untreated, 0 = no growth, -100 = all killed)
Conditions in all cases: 10 µM unless noted

Take `COc1ccc(/C=C/C(=O)c2cc(OC)c(OC)c(OC)c2)cc1OCC(=O)Nc1nc2ccc(OC(F)(F)F)cc2s1`: the growth in the assay on DU-145 prostate was -30.3% (active); in the assay with K-562 leukemia, 5.93% (active); with MALME-3M melanoma it was 26.8%; in the assay with MDA-MB-231 breast, -16.1% (active); in the assay on RXF 393 renal it was -29.7% (active); in the assay with SF-268 CNS, 9.91% (active). Also, the growth is 0.996% (active) with SF-295 CNS; -58.4% (active) in the assay with SF-539 CNS; 68.6% with UACC-257 melanoma; 1.09% (active) in the assay on M14 melanoma; 11.7% in the assay with HCT-15 colon; 20.1% in the assay on HT29 colon. The growth was -33.1% (active) with SNB-75 CNS; 12.9% with SNB-19 CNS; -45.9% (active) in the assay on U251 CNS; 33.4% in the assay with PC-3 prostate; 2.06% (active) in the assay on SK-MEL-5 melanoma; 60% with UACC-62 melanoma. Besides, the values for the growth with LOX IMVI melanoma and with SK-MEL-28 melanoma were -22.9% (active) and 36.4%, respectively.

As to `Cc1c(CN)cc(-c2ccc(Cl)cc2)n1-c1ccccc1`, the growth was 89.2% with DU-145 prostate; 66.1% with K-562 leukemia; 107% in the assay on MALME-3M melanoma; 87.1% in the assay with MDA-MB-231 breast; 84.6% in the assay on RXF 393 renal; 86.4% in the assay on SF-268 CNS. Further, the growth was 87.7% in the assay with SF-295 CNS; 93.7% in the assay on SF-539 CNS; 91.1% in the assay with UACC-257 melanoma; 82.8% in the assay with M14 melanoma; 80.9% in the assay with HCT-15 colon; 103% with HT29 colon. The growth in the assay on SNB-75 CNS was 78.5%; in the assay with SNB-19 CNS it was 84.7%; in the assay with U251 CNS it was 79.9%; in the assay with PC-3 prostate, 89.4%; in the assay on SK-MEL-5 melanoma, 82.4%; in the assay on UACC-62 melanoma, 57%. In addition, the growth was 67% in the assay on LOX IMVI melanoma and 114% in the assay on SK-MEL-28 melanoma.

Regarding `C#CC#CC#CC#CC#CC#CC#CC#CC[C@@H]1OC[C@@H](COC(=O)O[C@@H](C(=O)O[C@H]2C[C@@]3(O)[C@@H](OC(=O)c4ccccc4)[C@@H]4[C@]5(OC(C)=O)CO[C@@H]5C[C@H](O)[C@@]4(C)C(=O)[C@H](OC(C)=O)C(=C2C)C3(C)C)[C@@H](NC(=O)c2ccccc2)c2ccccc2)O1`, the growth was 102% in the assay on DU-145 prostate; 7.18% (active) in the assay with K-562 leukemia; 37.4% in the assay on MALME-3M melanoma; 5.64% (active) in the assay on MDA-MB-231 breast; -12.3% (active) in the assay with RXF 393 renal; 94.5% with SF-268 CNS. Further, the growth in the assay on SF-295 CNS is 0.0837% (active); in the assay with SF-539 CNS, -8.27% (active); in the assay on UACC-257 melanoma it was 95.5%; with M14 melanoma, -6.06% (active); in the assay with HCT-15 colon it was 11%; with HT29 colon it was 101%. Besides, the growth with SNB-75 CNS was 90.1%; in the assay on SNB-19 CNS it was 14.9%; in the assay with U251 CNS, 96.3%; with PC-3 prostate it was 11.1%; in the assay on SK-MEL-5 melanoma, 22.1%; with UACC-62 melanoma, 25.2%. Besides, the results for the growth in the assay on LOX IMVI melanoma and in the assay with SK-MEL-28 melanoma were 22.2% and 55.4%, respectively.

Take `N#Cc1nc(-c2ccccc2)oc1S(=O)(=O)N1CCN(c2ccc(F)cc2)CC1`: the growth is 98.8% in the assay with DU-145 prostate; 3.68% (active) in the assay with K-562 leukemia; 51.8% in the assay with MALME-3M melanoma; 83.8% in the assay with MDA-MB-231 breast; 89.8% in the assay with RXF 393 renal; 88.8% in the assay with SF-268 CNS. Further, the growth was 105% in the assay on SF-295 CNS; 101% in the assay with SF-539 CNS; 86.8% in the assay with UACC-257 melanoma; 53.5% with M14 melanoma; 25.5% in the assay on HCT-15 colon; 46% with HT29 colon. Also, the growth in the assay on SNB-75 CNS is 96.9%; in the assay on SNB-19 CNS, 87.6%; in the assay on U251 CNS it was 82.1%; with PC-3 prostate, 67.5%; with SK-MEL-5 melanoma, 86.1%; in the assay with UACC-62 melanoma, 75.6%. Also, the growth was 15.2% in the assay with LOX IMVI melanoma and 94.7% in the assay on SK-MEL-28 melanoma.

On to `Cc1ccc2c(-c3nnc(N)s3)cc(=O)oc2c1C`, for which the growth with DU-145 prostate is 116%; in the assay with K-562 leukemia, 87.3%; in the assay on MALME-3M melanoma it was 104%; with MDA-MB-231 breast, 96.5%; in the assay with RXF 393 renal, 106%; in the assay with SF-268 CNS, 102%. Moreover, the growth is 97.4% with SF-295 CNS; 102% in the assay with SF-539 CNS; 106% in the assay with UACC-257 melanoma; 101% in the assay with M14 melanoma; 96.9% with HCT-15 colon; 106% with HT29 colon. Besides, the growth in the assay with SNB-75 CNS is 92.6%; in the assay with SNB-19 CNS, 104%; in the assay with U251 CNS it was 99.7%; in the assay with PC-3 prostate it was 97.1%; in the assay with SK-MEL-5 melanoma, 101%; with UACC-62 melanoma, 94.8%. Moreover, the growth in the assay on LOX IMVI melanoma was 101%; in the assay with SK-MEL-28 melanoma it was 102%.

Take `CNC(C)[C@H]1CCC2C3CC=C4C(=O)[C@@H](NC(=O)C=C(C)C)CC[C@]4(C)C3CC[C@@]21C` (stereo not given in full): the growth is 52.9% in the assay with DU-145 prostate; -62.1% (active) with K-562 leukemia; -52.2% (active) in the assay with MALME-3M melanoma; -12.4% (active) with MDA-MB-231 breast; -59% (active) in the assay on RXF 393 renal; -15.7% (active) in the assay with SF-268 CNS. Also, the growth with SF-295 CNS is -8.38% (active); in the assay with SF-539 CNS, -92.5% (active); in the assay with UACC-257 melanoma it was -30.8% (active); in the assay on M14 melanoma, -53.7% (active); in the assay on HCT-15 colon it was -54.1% (active); in the assay with HT29 colon, -52% (active). In addition, the growth with SNB-75 CNS is 22.5%; with SNB-19 CNS, 53.4%; with U251 CNS it was 18.2%; with PC-3 prostate, 6.67% (active); with SK-MEL-5 melanoma, -89.8% (active); with UACC-62 melanoma, -67.2% (active). Besides, the growth was -54% (active) in the assay with LOX IMVI melanoma and -86.1% (active) with SK-MEL-28 melanoma.

On to `COC(=O)/C=C1/SC(=Nc2ccc([N+](=O)[O-])cc2)N(CCc2c[nH]c3ccc(O)cc23)C1=O`, for which the growth in the assay on DU-145 prostate is 57.3%; with K-562 leukemia, 52.5%; in the assay with MALME-3M melanoma, 68.6%; with MDA-MB-231 breast, 61.1%; with RXF 393 renal it was 27.3%; in the assay with SF-268 CNS it was 43.7%. Also, the growth was 59.5% with SF-295 CNS; 66.2% in the assay with SF-539 CNS; 55.8% with UACC-257 melanoma; 46% in the assay with M14 melanoma; 46.9% in the assay on HCT-15 colon; 42.6% with HT29 colon. The growth is 54.4% with SNB-75 CNS; 40.3% in the assay with SNB-19 CNS; 36.3% in the assay with U251 CNS; 38.6% in the assay with PC-3 prostate; 50.5% in the assay on SK-MEL-5 melanoma; 30.1% in the assay with UACC-62 melanoma. For the same molecule, the growth with LOX IMVI melanoma was -21.9% (active); in the assay on SK-MEL-28 melanoma, 52.7%.
